Where “and” joins values, the source holds several entries; their conditions need not be identical. Identical values can stand only once. Hit rate of the full screen: of about 5,500 compounds, about 2,000 (36%) were called active. Roughly 18% stayed inconclusive and do not appear here. Cut-off read from the data, not from the text of the source: active = normalized growth mostly below about 0.91 (no sharp cut-off); inconclusive = no clear call, values can overlap the other calls; inactive = mostly above about 0.92. The list shows a part of the results.
Assay: chemical genetic growth profiling, strain panel (AID 1159580);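 note: tested at 20 µM; growth read once vehicle control cultures reached saturation at 30 °C; 1 = growth at the plate median or of vehicle wells; lower values mean less growth of the strain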
Conditions: S. cerevisiae deletion strains, growth OD

Measured: normalized growth

C[C@H]1OC(O[C@H]2[C@@H](O)CC(O[C@H]3[C@@H](O)C[C@H](O[C@H]4CC[C@]5(C)C6CC[C@]7(C)[C@@H](C8=CC(=O)OC8)[C@@H](O)C[C@]7(O)[C@@H]6CC[C@@H]5C4)O[C@@H]3C)O[C@@H]2C)C[C@H](O)C1O (some centres not stated)
inactive: locus YBR021W, strain FUR4, stronger effect = lower value 0.986 | locus YBR229C, strain ROT2, stronger effect = lower value 1.01 | locus YCL029C, strain bik1, stronger effect = lower value 0.989 | locus YDL035C, strain GPR1, stronger effect = lower value 0.992 | locus YDL074C, strain BRE1, stronger effect = lower value 1.01 | locus YDL101C, strain DUN1, stronger effect = lower value 1 | locus YDL134C, strain PPH21, stronger effect = lower value 1.01 | locus YDL185W, strain tfp1, stronger effect = lower value 0.981 | locus YDL192W, strain arf1, stronger effect = lower value 0.988 | locus YDR101C, strain arx1, stronger effect = lower value 0.991 | locus YDR150W, strain NUM1, stronger effect = lower value 1.02 | locus YDR162C, strain NBP2, stronger effect = lower value 1 | locus YDR318W, strain mcm21, stronger effect = lower value 1.01 | locus YDR388W, stronger effect = lower value 0.999 | locus YDR502C, strain sam2, stronger effect = lower value 0.987 | locus YEL061C, strain CIN8, stronger effect = lower value 0.999 | locus YER110C, stronger effect = lower value 0.986 | locus YER155C, strain BEM2, stronger effect = lower value 0.985 | locus YER167W, strain BCK2, stronger effect = lower value 0.99 | locus YGL078C, strain dbp3, stronger effect = lower value 0.981 | locus YGL086W, strain mad1, stronger effect = lower value 0.965 | locus YGL248W, strain PDE1, stronger effect = lower value 1.01 | locus YGR135W, strain pre9, stronger effect = lower value 1.01 | locus YGR229C, strain SMI1, stronger effect = lower value 0.998 | locus YGR252W, strain gcn5, stronger effect = lower value 1.02 | locus YHR030C, strain SLT2, stronger effect = lower value 1 and 1.03 | locus YHR079C, strain IRE1 (second series), stronger effect = lower value 0.998 | locus YHR079C, strain IRE1, stronger effect = lower value 1.03 | locus YHR094C, strain hxt1, stronger effect = lower value 0.989 | locus YHR129C, strain ARP1, stronger effect = lower value 0.999 | locus YHR200W, strain rpn10, stronger effect = lower value 1 | locus YIL066C, strain RNR3, stronger effect = lower value 1 | locus YIL073C, strain SPO22, stronger effect = lower value 1.01 | locus YIL125W, strain kgd1, stronger effect = lower value 0.981 | locus YIR030C, strain dcg1, stronger effect = lower value 0.989 | locus YJL095W, strain BCK1, stronger effect = lower value 1.01 and 1 | locus YJL134W, strain LCB3, stronger effect = lower value 1 | locus YJL168C, strain set2, stronger effect = lower value 0.996 | locus YJL187C, strain SWE1 (second series), stronger effect = lower value 1.02 | locus YJR043C, strain POL32, stronger effect = lower value 1.01 | locus YJR066W, strain TOR1, stronger effect = lower value 0.965 | locus YKL009W, strain mrt4, stronger effect = lower value 0.927 | locus YKL068W, stronger effect = lower value 0.994 | locus YKL085W, strain MDH1 (second series), stronger effect = lower value 0.988 | locus YKL085W, strain MDH1, stronger effect = lower value 0.988 | locus YKR001C, strain vps1, stronger effect = lower value 0.986 | locus YLR039C, strain RIC1, stronger effect = lower value 1.06 | locus YLR058C, strain SHM2, stronger effect = lower value 1 | locus YLR102C, strain apc9, stronger effect = lower value 0.99 | locus YLR113W, strain HOG1, stronger effect = lower value 0.975 | locus YLR262C, strain YPT6, stronger effect = lower value 1.04 | locus YLR268W, strain sec22, stronger effect = lower value 0.99 | locus YLR330W, strain CHS5, stronger effect = lower value 0.994 | locus YLR342W, strain FKS1 (second series), stronger effect = lower value 1.02 | locus YLR371W, strain rom2, stronger effect = lower value 0.989 | locus YLR418C, strain cdc73, stronger effect = lower value 0.998 | locus YML016C, strain PPZ1, stronger effect = lower value 1.01 | locus YML032C, strain rad52, stronger effect = lower value 1.01 | locus YML124C, strain tub3, stronger effect = lower value 1 | locus YMR078C, strain ctf18, stronger effect = lower value 1 | locus YMR223W, strain ubp8, stronger effect = lower value 1.01 | locus YMR263W, strain SAP30, stronger effect = lower value 1.01 | locus YMR307W, strain GAS1, stronger effect = lower value 1.05 | locus YNL067W, strain RPL9B, stronger effect = lower value 1.01 | locus YNL183C, strain NPR1, stronger effect = lower value 0.989 | locus YNL233W, strain BNI4, stronger effect = lower value 0.995 | locus YNL250W, strain rad50, stronger effect = lower value 0.983 | locus YNL271C, strain bni1, stronger effect = lower value 0.99 | locus YNL298W, strain CLA4, stronger effect = lower value 0.989 | locus YNL307C, strain MCK1, stronger effect = lower value 0.993 | locus YNL322C, strain KRE1, stronger effect = lower value 1.01 | locus YNR052C, strain pop2, stronger effect = lower value 0.999 | locus YOL012C, strain htz1 1.48 | locus YOL147C, strain pex11, stronger effect = lower value 0.984 | locus YOR061W, strain CKA2, stronger effect = lower value 1.01 | locus YOR069W, strain VPS5, stronger effect = lower value 0.995 | locus YOR136W, strain idh2, stronger effect = lower value 0.98 | locus YOR144C, strain elg1, stronger effect = lower value 0.995 | locus YOR184W, strain ser1, stronger effect = lower value 0.983 | locus YOR231W, strain MKK1, stronger effect = lower value 0.995 | locus YOR316C, strain cot1, stronger effect = lower value 0.994 | locus YPL256C, strain CLN2, stronger effect = lower value 1.03 | locus YPR119W, strain clb2, stronger effect = lower value 0.996 | locus YPR141C, strain kar3, stronger effect = lower value 0.99 | locus YPR163C, strain tif3, stronger effect = lower value 0.995 | locus YPR167C, strain met16, stronger effect = lower value 0.994 | strain wtn01, stronger effect = lower value 0.98

Source: PubChem BioAssay AID1159580 (chemical genetic matrix, 2015)
